Only some compounds are listed: those with a hit (about 17% of all), similar ones and a draw of the others.
TDP1 cell noCPT – qHTS for Inhibitors of human tyrosyl-DNA phosphodiesterase 1 (TDP1): qHTS in cells in absence of CPT. DT40 Tdp1-/- hTDP1 cells, no CPT, ATP luminescence, 48 h. AID 686978, 2013. Potency, µM (top dose mostly 46.2 µM), hits mostly inhibitors. 15% of 420,000 active; note: nearly all actives have a fitted effect of over 55% in size
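Growth kinetics read by CellTiter-Glo luminescence after ≥48 hr at 37 °C. Cells: DT40 Tdp1-/- stably carrying human TDP1, 400 per well, compound exposure in the absence of CPT (DMSO vehicle).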
HepG2 tox – counter-screen for TGF-b inhibitors: cytotoxicity in HepG2 cells; HepG2 CAGA-GFP viability, ATP luminescence, 18 h; Potency, µM (highest dose often 46.1 µM), hits mostly cytotoxic; 0.76% of 410,000 active; AID 588856
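HepG2 CAGA-GFP cells (1000/well, DMEM with 1% FBS) received compound, then TGF-beta at 500 pg/mL final, and were incubated 18 hours at 37 degrees C. Viability was read by CellTiter-Glo luminescence. Media-only wells were set as complete cell-killing and DMSO as no toxicity.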
ATXN2 expr inh – inhibitors of ATXN2 expression; HEK-293 ATXN2-luciferase reporter, luminescence, 24 h; Potency, µM (titrated, usually from 57 µM), hits mostly inhibitors; 0.72% of 360,000 active; AID 1745845; note: nearly all actives have a fitted effect of over 55% in size
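ATXN2-luciferase reporter cells (luciferase flanked by upstream and downstream ATXN2 gene portions) were treated 24 h at 37 °C with compounds at up to 57 uM. SteadyGlo luminescence gave expression; GF-AFC fluorescence gave viability.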
TGFb inhibitor – blocks TGF-b signaling. Potency, µM (titrated, usually from 46.1 µM), usual class: inhibitors. HepG2 CAGA-GFP TGF-b/SMAD3 reporter, GFP fluorescence, 18 h; TGF-beta stimulated, 500 pg/mL final. 1.2% of 410,000 active. AID 588855; note: nearly all actives have a fitted effect of over 65% in size
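HEPG2 CAGA-GFP reporter cells (1000/well, DMEM with 1% FBS) received compounds, then recombinant TGF-beta at 500 pg/mL final for 18 hours at 37 degrees C. Per-cell GFP summed per well was normalised to unstimulated and stimulated DMSO controls before curve fitting.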
TDP1 cell CPT – DT40-hTDP1 cell growth loss with CPT | chicken DT40 Tdp1-/-;hTDP1 cells + 20 nM CPT, ATP luminescence, 48 h | Potency, µM (doses to about 46.2 µM), most hits filed as inhibitors | 12% of 420,000 active | AID 686979; note: nearly all actives have a fitted effect of over 55% in size
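Cell growth measured by CellTiter-Glo luminescence after a minimum 48 h, 37 C compound exposure with 20 nM CPT in Tdp1-knockout DT40 cells stably expressing hTDP1, seeded 400/well; qHTS titration format.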
S2 tox – viability counter-screen for ATXN expression inhibitors; 0.49% of 400,000 active; S2 cells (HEK-293 line with an ATXN2-luciferase reporter) viability, CellTiter-Fluor protease fluorescence, 24 h; Potency, µM (titrated, usually from 56.7 µM), most hits filed as cytotoxic; note: nearly all actives have a fitted effect of over 40% in size
Of the large screens only hits and unclear results are named; the others gave an inactive call. Calls come from the whole dose curve; as a rule, active = well fitted curve in the direction sought with a large enough effect; inconclusive = small, poorly fitted or top-dose-only effect, or another doubt; inactive = no such curve, though single readings can be large; an effect the other way counts as inactive or inconclusive.

CN(Cc1ccccc1)C(=O)[C@@H]1CCCN1	none (no result: HepG2 tox, TGFb inhibitor)
CC(C)(C)OC(=O)NCCCCCNC(=O)c1ncn2c1c(=O)[nH]c1ccccc12	TDP1 cell noCPT 21µM, TDP1 cell CPT inconclusive
O=c1c2sc3ccccc3c2n(Cc2ccccc2F)c(=O)n1-c1ccccc1Cl	TDP1 cell noCPT 9.2µM, TDP1 cell CPT 20.6µM, S2 tox inconclusive
Cc1ccc(OCC(=O)c2cc(C)n(Cc3cccs3)c2C)c([N+](=O)[O-])n1	TDP1 cell noCPT 5.8µM, ATXN2 expr inh inconclusive, TDP1 cell CPT 6.5µM
COc1cccc2ccc(CC(O)(c3ccccc3)c3ccccc3)nc12	TDP1 cell noCPT 26µM, TDP1 cell CPT inconclusive (no result: ATXN2 expr inh)
COc1ccccc1-c1nnc(NC(=O)Cc2ccccc2)o1	none (no result: ATXN2 expr inh)
COc1ccccc1NC(=O)CNC(=O)CC12CC3CC(CC(C3)C1)C2	TDP1 cell CPT 1.6µM
Cn1c(N)c(C(=O)COC(=O)C2(c3ccc(F)cc3)CCCC2)c(=O)n(C)c1=O	TDP1 cell noCPT 18µM, TDP1 cell CPT inconclusive
CNC(=O)C1CN(C(=O)c2cccc(S(=O)(=O)N3c4ccccc4CC3C)c2)c2ccccc2O1 (stereo unspecified)	TDP1 cell noCPT 18.4µM, TGFb inhibitor inconclusive, TDP1 cell CPT inconclusive, S2 tox inconclusive (no result: ATXN2 expr inh)
CSc1ccccc1NC(=O)C(=O)c1c[nH]c2ccccc12	TDP1 cell noCPT inconclusive
N/C(=N\NS(=O)(=O)c1ccccc1C(F)(F)F)c1ccccn1	none (no result: ATXN2 expr inh)
COc1ccc(NC(=O)Cn2c(=O)n(CCCC(=O)NCCc3ccc(C)cc3)c(=O)c3ccccc32)cc1Cl	none
CSc1ccc(CCNC(=O)Cn2nc(C)n3c(cc4sccc43)c2=O)cc1	TGFb inhibitor inconclusive (no result: ATXN2 expr inh, S2 tox)
CCC(C)c1ccc(S(=O)(=O)N2CCN(C(=O)c3ccc(Cl)c(S(=O)(=O)N4CCOCC4)c3)CC2)cc1 (stereo unspecified)	TDP1 cell noCPT 18µM, TGFb inhibitor inconclusive, TDP1 cell CPT inconclusive (no result: ATXN2 expr inh)
Cc1ccc2sc(N(CCCN(C)C)C(=O)c3ccc(S(=O)(=O)N4CCOCC4)cc3)nc2c1C	TDP1 cell noCPT inconclusive, TDP1 cell CPT inconclusive
COc1ccccc1N(C)S(=O)(=O)c1ccc(Cl)c(C(=O)Nc2ccccc2N2CCOCC2)c1	TDP1 cell noCPT 1.5µM, TDP1 cell CPT 3.7µM
COCOc1cccc(CN2CCC(C)(Oc3cccc(C#N)c3)C2)c1 (stereo unspecified)	TDP1 cell CPT inconclusive
Cc1cc2c(cc1C)-c1nnnn1C(N1CCC(Cc3ccccc3)CC1)C(=O)N2 (stereo unspecified)	TDP1 cell noCPT 9.2µM, TDP1 cell CPT 15µM (no result: HepG2 tox, ATXN2 expr inh, TGFb inhibitor, S2 tox)
C[C@H](CN1CCCC1)C(=O)c1ccc(C(F)(F)F)cc1	none (no result: HepG2 tox, TGFb inhibitor)
COc1cccc(CNC(=O)[C@@H]2CCCN2C(=O)[C@@H]2CCCN2C(=O)c2cccc3ccccc23)c1	TDP1 cell noCPT inconclusive, TDP1 cell CPT inconclusive (no result: HepG2 tox, TGFb inhibitor)
CCN1C(=NCc2cccc(Cl)c2)N[C@@H](c2cccc(F)c2)C(C(=O)OC)=C1C	TDP1 cell noCPT 18µM, ATXN2 expr inh inconclusive, TGFb inhibitor inconclusive, TDP1 cell CPT inconclusive, S2 tox inconclusive
CCc1ccc(OCC2c3cc(OC)c(OC)cc3CCN2C(=O)COc2ccccc2)cc1 (stereo unspecified)	TDP1 cell noCPT 16µM, ATXN2 expr inh inconclusive, TDP1 cell CPT inconclusive
O=C(CCC(=O)Nc1ccc(F)cc1)N/N=C/c1ccc(Br)cc1	none

Screening data: PubChem, National Center for Advancing Translational Sciences (NCATS)
